# SW480 rereplic = inducers of DNA re-replication in SW480 colon cancer cells; SW480 DNA re-replication, Hoechst DNA content imaging, 48 h; Potency, µM (doses to about 46.1 µM), for inactives: top-dose re-replication activation, hits mostly activators; actives 1.8% (n = 340,000); AID 624297; also: % of control where 0% means no effect; nearly all actives have a fitted effect of over 55% in size
#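 DNA re-replication was detected as more nuclei of elevated Hoechst intensity after 48 hr exposure to compound (23 nL pinned per well of 250 cells).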
# HT1080NT lethal = kills 2HG-producing HT-1080-NT fibrosarcoma cells. Potency, µM (series often up to 46.1 µM), for inactives: at the top dose activity, negative = less viability, most hits filed as cytotoxic. HT-1080-NT fibrosarcoma viability, CellTiter-Glo ATP luminescence, 48 h. actives 1.6% (n = 360,000);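 also: NT is the 2HG producing partner of a matched IDH1 knockdown line; 0% = DMSO-treated cells and -100% = media-only wells without cells; nearly all actives have a fitted effect of over 55% in size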
#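 Luminescent CellTiter-Glo readout after 48 hours of compound exposure at 37 degrees C defined viability of HT-1080-NT cells. Activity was normalized to DMSO wells and cell-free media wells; concentration-response curves were fitted and assigned curve classes.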
# KB-V1 cytotox = KB-V1 MDR subline cytotoxicity; KB-V1 MDR cells viability, CellTiter-Glo, 72 h; AID 1347076; Potency, µM (doses to about 46.1 µM), hits mostly cytotoxic; actives 3.4% (n = 400,000); also: % is scaled to controls: 0 for no effect and ±100 for the full control effect; nearly all actives have a fitted effect of over 60% in size
#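 Following 72 h at 37 degrees C with compound, KB-V1 cell viability was read by CellTiter-Glo luminescence, medium being phenol-red-free DMEM plus 10% FBS; concentration-response parameters came from normalized, curve-fitted qHTS data.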
# KB-3-1 tox = KB-3-1 parental cell cytotoxicity; KB-3-1 viability, CellTiter-Glo ATP luminescence, 72 h; Potency, µM (top dose mostly 46.1 µM), usual class: cytotoxic; actives 1.4% (n = 400,000); AID 1347075; also: % is scaled to controls: 0 for no effect and ±100 for the full control effect; nearly all actives have a fitted effect of over 60% in size
#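 Cytotoxicity measured as CellTiter-Glo luminescence after 72 h at 37 C. Compound titrations were pinned onto drug-naive KB-3-1 parental adenocarcinoma cells grown in DMEM with 10% FBS, and normalized data fitted to concentration-response curves.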
# HT1080 IDH1KD tx = toxicity to HT-1080 IDH1 knockdown cells (counter line). HT-1080 IDH1 knockdown viability, ATP luminescence, 48 h. Potency, µM (series often up to 46.1 µM), inactives show at the highest dose activity, negative = toxicity, usual class: cytotoxic. actives 2% (n = 360,000);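 also: 0% = DMSO wells and -100% = cell-free medium wells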
#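 Viability of IDH1-knockdown HT-1080 fibrosarcoma cells was assessed by CellTiter-Glo after 48 h at 37 °C with titrated compound; concentration-effect curves were classified by fit quality and response size.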
# MCF10A rereplic = induces DNA re-replication in MCF 10a normal breast cells; Potency, µM (series often up to 46.1 µM), without a hit: at the highest dose activity, positive = re-replication, most hits filed as activators; MCF 10A DNA re-replication, Hoechst nuclear intensity, 48 h; actives 2.9% (n = 350,000); also: % of control where 0% means no effect; nearly all actives have a fitted effect of over 50% in size
# * = called active by the depositor; i = inactive; ? = inconclusive; . = no result given; [ ] = another dose, or the depositor's remark. An excerpt weighted towards active compounds, which were near 8% of everything screened. Calls follow the shape of the dose curve; as a rule, active = well fitted curve in the direction sought with a large enough effect; inconclusive = small, poorly fitted or top-dose-only effect, or another doubt; inactive = no such curve, though single readings can be large; an effect the other way counts as inactive or inconclusive. Potency is read from the fitted curve at half-maximal effect.
SMILES,SW480 rereplic,HT1080NT lethal,KB-V1 cytotox,KB-3-1 tox,HT1080 IDH1KD tx,MCF10A rereplic
Cc1cccc(OCCSc2nc3ccc(NC(=O)c4cccs4)cc3s2)c1,.,.,i,i,.,.
CCCCn1c(NC(C)=O)c(C#N)c2nc3ccccc3nc21,16%,-4%,i,i,-6%,?
Cc1oc2ccc(O)cc2c1C(=O)OC(C)C,4%,-3%,i,i,-19%,16%
COc1ccc(-n2nc(C(=O)N3CCN(c4ccccc4OC)CC3)c3c4ccccc4n(C)c3c2=O)cc1Cl,.,.,i,i,.,.
COc1ccc(CCNC(=O)CCn2c(=O)c3ccccc3n(Cc3ccccc3F)c2=O)cc1OC,.,.,i,i,.,.
Cc1ccc(-c2nc(SCC(=O)NCc3ccco3)c3c(=O)n(C)c(=O)n(C)c3n2)cc1,.,.,?,i,.,.
Cc1ccc2nc(-c3cccc(-c4cccc(Cl)c4)c3)c(NCc3ccccc3)n2c1,22%[9.22 µM],?,?,i,?,7.3µM*
Cc1ccc(C)c(COC(=O)c2cccc(S(=O)(=O)N3CCCC3)c2)c1,22%,-5%,?,i,-10%,17%
O=C(Nc1ccc(Cl)cc1Cl)c1cccc(N2C(=O)C=CC2=O)c1,8.2µM*,?,i,i,?,13µM*
CN(Cc1ccccc1)C1=CC(=[N+]2CCCC2)CC(C)(C)C1,1%,?,i,i,?,0%
O=c1oc2ccccc2c(Nc2cc3ccccc3cc2O)c1[N+](=O)[O-],?,?,?,15µM*,?,2.1µM*
Cc1ccc(NC(=O)C2C3C=CC4(O3)C2C(=O)N(CCCN2CCOCC2)C4C(=O)NC2CCCCC2)cc1Cl (centres undefined),-15%,2%,i,?,-1%,-23%
Fc1ccc2[nH]c3c(N4CCN(c5ccccc5)CC4)ncnc3c2c1,19%,?,16µM*,i,21µM*,?
O=C(NCc1nnc(SCc2ccc(F)cc2)n1-c1ccccc1)C12CC3CC(CC(C3)C1)C2,2%,-26%,13µM*,?,-20%,?
COc1ccc(-n2cccc2/C=C/[N+](=O)[O-])cc1,23µM*,-1%,?,?,?,15µM*
CCCCCCc1cc2cc(C(=O)Nc3cccc(OC)c3)c(=O)oc2cc1O,?,9%,6.5µM*,7.3µM*,5%,?
CCOc1cc2c(c3c1C(c1ccccc1)N(S(=O)(=O)c1ccc(C)cc1)C3)C(=O)C=CC2=O (centres undefined),.,6.5µM*,?,?,12µM*,.
Cc1ccc(NC(=O)CCC(=O)NNC(=O)CCc2ccccc2)c(C)c1,-1%,2%,i,i,10%,0%
CCOc1ccc(NC(=O)CC2C(=O)N(c3ccc(F)cc3)C(=O)N2Cc2ccc(OC)c(OC)c2)cc1 (centres undefined),.,.,i,i,.,.
CC(C)N(c1ccc(C=O)cc1)C(C)C,.,.,i,i,.,.
CCOc1cc(CNCc2ccncc2)cc(Br)c1OCc1ccc(F)cc1,16%,?,?,i,11µM*,?
COc1ccc(C(=O)O)cc1Nc1nc2ccc(C)cc2n2cnnc12,.,.,i,i,.,.
CCOc1ccc(-c2nc(N)ncc2Oc2ccccc2Br)c(O)c1,26%,?,i,i,23µM*,?
Cc1cccc(C)c1NC(=O)COC(=O)c1cc(-c2cccnc2)nc2ccccc12,0%,6%,i,i,1%,12µM*
CC1=CC(C)(C)n2c(O)c(N=N)c3c(C)c(C)cc1c32,?,-6%,?,i,-18%,23µM*
SMILES,SW480 rereplic,HT1080NT lethal,KB-V1 cytotox,KB-3-1 tox,HT1080 IDH1KD tx,MCF10A rereplic
COC(=O)c1ccc(C2C(C#N)=C(N)Oc3cc(N)ccc32)cc1 (centres undefined),-3%,-18%,i,i,-10%,-3%
COc1ccccc1NC(=O)N(Cc1ccco1)Cc1cc2cc(C)cc(C)c2[nH]c1=O,?,?,18µM*,?,?,?
O=[N+]([O-])c1ccc(O)c(NC(=S)Nc2ccccc2)c1,-3%,-15%,i,i,?,-2%
O=[N+]([O-])c1ccc(NC(=S)NCCc2ccc(Cl)cc2)cc1,11%,?,16µM*,?,?,?
CC(=O)c1cc2c(cc1NC(=O)c1cc(C)nn1-c1ccccc1)OCO2,?,0%,i,5.8µM*,-7%,?
CC1(C)NC(=O)N(CCOCCOc2ccc3ccccc3c2Br)C1=O,-1%,-16%,21µM*,i,?,11%
ClCC1=Nc2ccccc2Cc2ccccc21,4%,-11%,i,i,7%,11%
CC[C@H]1C(c2ccc(F)cc2)=NN(c2ccccc2)[C@@H]1CO,?,-1%,i,i,-1%,6.5µM*
COC(=O)CC1Oc2ccc(Cl)cc2-n2cc(-c3ccc(C)cc3)nc21 (centres undefined),.,.,i,i,.,.

# Screening data: PubChem BioAssay, National Center for Advancing Translational Sciences (NCATS)
